Screens as filed in PubChem BioAssay.
A selection: hits, their analogues and other compounds. The true share with any hit is near 8.3%.
Lassa entry inh: Lassa virus entry inhibition. Lassa virus pseudotype entry inhibition, cell reporter. Potency, µM (highest dose often 37.9 µM), without a hit: top-dose activity change, negative = inhibition, most hits filed as inhibitors. 1.2% of 300,000 active; calls by dose curve; tested in HEK293 cells; further: potency means the concentration at half of the fitted maximal effect; nearly all actives have a fitted effect of over 50% in size
HCV inhibitor: inhibitors of hepatitis C virus infection; Huh7.5.1 HCVcc-Cre infection, luciferase reporter, 44 h; Potency, µM (top dose mostly 41.8 µM), inactives show at the top dose activity change, negative = inhibition, hits mostly inhibitors; 3.4% of 340,000 active; AID 651820; further: potency means the concentration at half of the fitted maximal effect
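Reporter virus HCVcc-Cre (~0.5 moi) infects cells exposed to compound; seeding density 1,000 cells/well with 4 h settling beforehand. Luminescence, 15 sec read, taken 44 h post-infection following a 15 min RT substrate incubation.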
MARV entry inh: Marburg virus entry inhibition. Marburg virus pseudotyped entry inhibition, cell reporter. Potency, µM (series often up to 37.8 µM), for inactives: at the top dose activity change, negative = inhibition, actives largely listed as inhibitors. 1.8% of 300,000 active; calls by dose curve; tested in HEK293 cells; further: potency means the concentration at half of the fitted maximal effect
HCMV antiviral: blocks human cytomegalovirus replication; HFF cells, HCMV-luciferase reporter, 72 h; active compounds read low; 4.5% of 410,000 active; AID 1259415; activity change, negative = inhibition, % at 57.5 µM; in the data active means activity change below about -60%; inconclusive means no clear call, values can overlap the other calls; inactive means above about -39%
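HFF cells seeded 16 h at 37C, treated with compounds, infected with luciferase-reporter HCMV at MOI 1 PFU/cell; luciferase read at 72 h post infection, normalized to buffer-only and Salinomycin controls.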
FBPA Giardia inh: inhibitors of Giardia lamblia fructose-1,6-bisphosphate aldolase | purified Giardia FBPA | Potency, µM (highest dose often 59.6 µM), for inactives: top-dose activity, negative = inhibition, actives largely listed as inhibitors | 0.71% of 290,000 active; further: potency means the concentration at half of the fitted maximal effect; nearly all actives have a fitted effect of over 55% in size
Target sequence (A8B2U2 whole entry, looked up): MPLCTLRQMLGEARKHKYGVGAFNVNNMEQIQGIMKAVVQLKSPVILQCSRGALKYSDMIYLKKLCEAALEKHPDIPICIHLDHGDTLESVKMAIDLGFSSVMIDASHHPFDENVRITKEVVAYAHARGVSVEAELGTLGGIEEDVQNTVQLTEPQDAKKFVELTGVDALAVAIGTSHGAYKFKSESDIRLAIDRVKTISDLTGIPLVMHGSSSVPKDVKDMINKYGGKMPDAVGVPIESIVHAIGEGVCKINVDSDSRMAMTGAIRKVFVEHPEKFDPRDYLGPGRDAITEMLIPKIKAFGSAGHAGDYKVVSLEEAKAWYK
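40 nM FBPA preincubated 10 min at RT with compound (up to 57.5 uM final), then substrate plus GAPDH/TPI/NAD/arsenate coupling and diaphorase/resazurin added. Fluorescence read after 20 min at RT, 525/598 nm.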
FMDV inh: foot and mouth disease virus antiviral activity | FMDV antiviral cell-based qHTS | Potency, µM (top dose mostly 57.9 µM), without a hit: top-dose activity change, negative = inhibition, hits mostly inhibitors | 1.2% of 410,000 active | AID 1159524; calls by dose curve; tested in HEK293T cells; further: read-out not given here; potency means the concentration at half of the fitted maximal effect; nearly all actives have a fitted effect of over 45% in size
* marks the source's active call; other numbers are inactive results; ? = inconclusive; . = no result shown; [ ] = dose if it differs, or a comment. Unless noted, the call rests on the fitted dose curve; in most records, active means well fitted curve in the direction sought with a large enough effect; inconclusive means small, poorly fitted or top-dose-only effect, or another doubt; inactive means no such curve, though single readings can be large; an effect the other way counts as inactive or inconclusive. On the % scale 0 is the no-effect control and ±100 the full control effect.

SMILES	Lassa entry inh	HCV inhibitor	MARV entry inh	HCMV antiviral	FBPA Giardia inh	FMDV inh
CCCCN(CCCNC(=O)c1cc(Nc2ccc(OC)cc2)nc2ccccc12)Cc1ccccc1	26%[46.1 µM]	.	8%[46.1 µM]	-71*	.	-3%
COc1ccc(-c2cc(C(=O)O)c(C)o2)cc1OC	?	-20%	?	-17	19%	13µM*
Nc1nc2c(ncn2C2CC(O)C(CO)O2)c(=O)[nH]1 (centres undefined)	.	.	.	.	3%	21%
Cc1ccc(-c2nc(NC(=O)c3cc(C(C)(C)C)nn3C)sc2C)cc1Cl	?	?	?	-61*	-5%	?
COc1ccc2oc(-c3ccc(C)c(NC(=O)c4ccc(N5CCOCC5)c([N+](=O)[O-])c4)c3)nc2c1	-5%	-19%	-29%	-81*	1%	58%
O=C1Nc2ccccc2NC(c2cccc(Br)c2)=C1N(C(=O)C(=O)c1cccs1)c1ccccc1	.	.	.	-88*	.	.
O=c1cc(-c2ccc(O)c(O)c2)oc2ccccc12	.	.	.	.	?	50%
CCn1c(/C=C/c2c[nH]c3ccccc23)nc2ccccc2c1=O	.	-18%	19%[46.1 µM]	165	-7%	64%
CCN=c1scc(-c2ccc(F)cc2)n1/N=C/c1ccccn1	?	-12%	?	-88*	-9%	-14%
O=C(O)CCC(=O)Nc1nnc(C(F)(F)F)s1	-3%	0%	8%[46.1 µM]	-14	-8%	-1%
CC1=CC(C)(C)N(S(=O)(=O)c2ccc(C)cc2)c2ccc(C)cc21	-21%	26%	?	-74*	10%	.
O=C(Nc1cccc(S(=O)(=O)Nc2ccc(Cl)cc2)c1)c1cc2c(s1)CCCC2	?	11µM*	?	-75*	2%	-10%
CCCCC1C(=O)N(c2ccccc2)N(c2ccccc2)C1=O	2%	-1%[8.37 µM]	?	?	0%	0%
COc1ccc(C(=O)n2nc(-c3ccco3)nc2NCc2cccs2)cc1	12%[46.1 µM]	.	8%[46.1 µM]	30	.	28%
COc1ccc(NC(NC(=O)c2ccc(OC)cc2)C(Cl)(Cl)Cl)cc1 (centres undefined)	?	?	?	-27	-4%	-27%
CCOc1ccc(NC(=O)CSc2nc3ccsc3c(=O)n2CC)cc1	-2%[46.1 µM]	.	.	?	.	-18%
CCOC(=O)C1=C(C)NC2=C(C(=O)CC(c3ccc(OC)c(OC)c3)C2)C1c1ccc(C)o1 (centres undefined)	-10%	13µM*	?	-32	-14%	?
CCOC(=O)CNC(=O)C(CO)NC(=O)OCc1ccccc1 (centres undefined)	2%	11%	19%	-100*	16%	12%
COc1ccccc1CN(C)C(=O)c1ccccc1SCC(=O)N1CCCC1	.	8%	.	0	.	63%
CCC(=O)NC(c1cccs1)c1cc([N+](=O)[O-])c2cccnc2c1O (centres undefined)	?	?	?	-81*	?	0%
Cc1ccc(Sc2c(CO)c(-c3ccccc3)nn2C)cc1	?	?	?	-83*	-11%	?
Cc1cc(C)n2nc(SCC(=O)c3cc(C)n(-c4cc(C)on4)c3C)nc2n1	-18%	4.5µM*	-19%	?	-4%	?
CCc1ccc(NC(=O)C2CCCN2S(=O)(=O)c2ccc3c(c2)CCCC(=O)N3)cc1 (centres undefined)	-10%[46.1 µM]	.	.	-34	.	0%
N#Cc1nc(NCC2CC2)nc(Nc2ccccc2)n1	.	.	.	.	0%	.
CN1CCN(C2Cc3ccccc3Sc3cc(C(F)(F)F)ccc32)CC1 (centres undefined)	?	11µM*	?	-109*	.	12%
SMILES	Lassa entry inh	HCV inhibitor	MARV entry inh	HCMV antiviral	FBPA Giardia inh	FMDV inh
O=C1[C@H]2[C@H]3[C@H](O)[C@H](O)C/C(=N/OC[C@@H](O)COCc4ccco4)[C@@H]3CC[C@@H]2C(=O)N1Cc1ccc2c(c1)OCO2	.	.	.	.	3%[12.9 µM]	.
COc1ccc(/C=C/C(=O)Nc2cccc(S(=O)(=O)N3CCCC3)c2)cc1OC	?	10µM*	?	?	-12%	?
O=Cc1cn(Cc2ccccc2[N+](=O)[O-])c2ccccc12	?	-14%	?	-25	6%	-29%
COc1ccc(-c2nc(C)c(CCNC(=O)c3cc(OC)c(OC)c(OC)c3)s2)cc1OC	-27%[46.1 µM]	.	.	36	.	-7%
C/C(=N/Oc1nc(C)cc(C)n1)c1ccc(Cl)cc1Cl	-25%	-23%	8%	-61*	-7%	?
CCCn1c(C)nc2c(NCCCCN3CCCC3)nc(C)nc21	.	.	.	.	-2%	.
CN(C)c1ncc2nc(-c3cc(F)cc(F)c3)c(=O)n(Cc3cccs3)c2n1	.	.	.	.	6%	-3%
CN(Cc1cccs1)[C@H]1CC[C@@]23CCCN2C(=O)CCC[C@H]3[C@H]1Cc1ccccc1	.	.	.	-35	.	.
O=C(CCCn1c2ccccc2c(=O)c2ccccc21)Nc1cccc(Cl)c1	?	.	.	-67*	.	?
COc1ccc(C(CCNCc2ccc(N(C)C)cc2)C(C)C)cc1 (centres undefined)	.	?	.	-75*	1%	?
CCOc1cc(-c2nc(-c3ccc(-c4ccc(OC)cc4)nc3OC)no2)cc(OCC)c1OCC	15%[46.1 µM]	.	-3%[46.1 µM]	-6	.	-5%
COCC(=O)Nc1cc(C(=O)N2CCCCC2c2nccn2C)cc2nc(-c3ccccc3)n(C)c12 (centres undefined)	.	.	.	.	.	4%
N#C/C(=C\c1ccc(F)cc1)C(=O)NCC1CCCO1 (centres undefined)	-9%[46.1 µM]	.	.	-4	.	9%
CCSc1nc(-c2cccs2)nc2ccccc12	13%	4µM*	-8%[46.1 µM]	-1	1%	?
COc1ccc(NC(=O)CSc2nc(-c3cc(OC)c(OC)c(OC)c3)[nH]c2-c2ccc(F)cc2)cc1	-24%[46.1 µM]	.	?	128	.	-2%
CC1CCN(S(=O)(=O)c2ccc3c(c2)N(CC(=O)NC(C)C)C(=O)CS3)CC1	.	.	-27%[46.1 µM]	14	.	-9%
Cc1cccc(C)c1NC(=O)C(c1ccccc1OC(F)(F)F)N1CCN(C)CC1 (centres undefined)	.	.	.	-62*	.	-15%
O=C(CCCn1c(=S)[nH]c2ccsc2c1=O)Nc1ccc2c(c1)OCCO2	.	-24%	12%[46.1 µM]	-75*	-20%	-18%
Cc1ccnc(NC(=O)CS(=O)(=O)Cc2ccccc2)c1	-7%	-6%	27%	-99*	-1%	34%
CCOc1ccc(NC(=O)c2ccc3nc(C(C)C)oc3c2)cc1	7%[46.1 µM]	.	.	-16	.	-27%
C=CCNC(=O)N1CCc2nc(-c3ccccc3)c3c(c2C1)CO[C@@H](C)C3	?	.	-29%[14.2 µM]	.	3%[12.9 µM]	.
